High-throughput results: PubChem, several laboratories
Hits are enriched below; roughly 3.7% of the tested compounds scored in any of these assays.
Anthrax LF inh2: inhibitors of Bacillus anthracis lethal factor protease. P15917. multiplex microsphere protease cleavage assay, LF. inhibition, % at 10 µM. actives 0.12% (n = 360,000)
BoNT F protease: blocks Botulinum neurotoxin F light chain protease; Multiplex microsphere protease cleavage assay, flow cytometry; inhibition, % at 10 µM; actives 0.22% (n = 360,000); in the data active means inhibition above about 35%, passing the limit was not always enough; inconclusive means no clear call, values can overlap the other calls
Bead autofluor: counter-screen for toxin protease inhibitors: compound fluorescence. AID 624483. compound autofluorescence counterscreen, microsphere flow cytometry; active compounds read high. actives 3.1% (n = 360,000). fluorescence intensity (concentration not given with the values); in the data active means fluorescence intensity above about 16000; inconclusive means no clear call, values can overlap the other calls
MazF activator: activators of E. coli MazEF toxin-antitoxin RNase. P0AE70. FAM/BHQ RNA-DNA oligo cleavage fluorescence, 5 h. activation, % at 20 µM. actives 0.32% (n = 350,000). AID 504720; in the data active means activation above about 50%
Target sequence (P0AE70 whole entry, looked up): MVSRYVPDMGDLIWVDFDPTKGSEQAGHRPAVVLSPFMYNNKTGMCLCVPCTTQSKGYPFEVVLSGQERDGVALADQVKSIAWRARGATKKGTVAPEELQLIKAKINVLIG
BoNT-A LC inh2: blocks Botulinum neurotoxin A light chain protease; multiplex microsphere protease substrate cleavage, flow cytometry; inhibition, % at 10 µM; actives 0.17% (n = 360,000)
Hits are given with their value; – = inactive; ? = inconclusive; · = no result given; + = active, no number. Unless noted, no stated cut-off is given here; in the data, active means inhibition above about 30%; inconclusive means no clear call, values can overlap the other calls; inactive means below that.

SMILES | Anthrax LF inh2 | BoNT F protease | Bead autofluor | MazF activator | BoNT-A LC inh2
CC(=O)c1ccc(S(=O)(=O)N2CCNC(=O)C2)cc1 | – | – | – | – | –
Cc1cccn2c(=O)nc(SCC(=O)Nc3ccc4c(c3)OCCO4)nc12 | – | – | – | – | –
COc1ccc(-c2nnc(SCC(=O)c3ccc(O)cc3O)o2)cc1 | – | – | – | – | –
Cc1ccc(S(=O)(=O)NC(=O)NC2=NC(C)(C)N(c3ccc(Cl)c(Cl)c3)C(N)=N2)cc1 | – | – | – | · | –
CCCCOc1ccc(/C=C(\C#N)C(=O)NC2CC2)cc1 | ? | 50 | – | – | –
COc1cc(-c2noc(-c3cccs3)n2)cc(OC)c1OC | – | – | 20254 | – | ?
CC(OC(=O)C1CC1C)C(=O)Nc1ccc(Cl)cn1 (stereo not given) | – | – | – | – | –
Cn1cccc1Cc1nnc(SCC(=O)Nc2nccs2)n1CCc1ccccc1 | – | – | – | – | –
Clc1ccc(CSc2nnc(-c3ccccn3)n2Cc2cccs2)cc1Cl | – | – | – | · | –
CC(=O)N1c2ccc(S(=O)(=O)N3CCC(C(=O)Nc4cccc(Cl)c4)CC3)cc2CC1C (stereo not given) | – | – | – | – | –
CSc1nsc(SCC(=O)Nc2cccc(C(C)=O)c2)n1 | – | – | 21617 | – | –
Cc1ccc(-n2[nH]c(=O)c(-c3ccccn3)c2C)cc1 | – | – | – | – | –
CC(C)c1ccc(CN(C)C(=O)c2ccc(S(=O)(=O)NCc3ccco3)cc2)cc1 | – | – | – | – | –
O=C(Nc1ccc2c(c1)OCO2)c1c(F)c(F)c(F)c(F)c1F | – | – | 18127 | – | –
COCCNC(=O)c1cc2cc(Br)cc(OC)c2oc1=O | – | – | 21622 | – | ?
CCOc1cc(NC(=S)Nc2cccc(OC)c2)c(OCC)cc1NC(=O)C(C)C | – | – | 23255 | – | ?
CN1CCN(Cc2c(C#N)c3ccccc3n2C)CC1 | – | – | 19926 | – | ?
COc1ccc(NC(=O)c2c(C(F)(F)F)nn(C)c2SCc2ccccc2)cc1 | – | – | 16890 | – | –
COc1ccc2nc(NCc3ccccc3)[nH]c2c1 | – | – | – | – | –
Cc1ccc(NC(=O)CSc2ncn[nH]2)c([N+](=O)[O-])c1 | – | – | – | – | –
COC(=O)CCCC(=O)N1CCCC(C(=O)c2ccc(OC)cc2C)C1 (stereo not given) | – | – | – | – | –
CN(C)S(=O)(=O)c1cccc(NC(=O)c2cccc(S(=O)(=O)N3CCCCCC3)c2)c1 | – | – | – | – | –
CCCCC(=O)Nc1cccc(NC(=O)c2ccc(Br)o2)c1 | – | – | 16352 | – | –
Cc1ccc[n+](-c2nc([O-])sc2C=O)c1 | – | – | – | 69 | –
CCOCN(C(=O)Cn1c(CO)nc2ccccc21)c1c(C)cccc1CC | – | – | 21035 | – | –
SMILES | Anthrax LF inh2 | BoNT F protease | Bead autofluor | MazF activator | BoNT-A LC inh2
Cc1oc(-c2ccccc2F)nc1CSCC(=O)NCc1ccc2c(c1)OCO2 | – | – | 20539 | – | –
Cc1ccccc1-c1nnc(SCC(=O)Nc2cccc(C)c2C)o1 | – | – | 19363 | – | ?
Cc1cc(C(=O)OCC(=O)N(C)c2c(N)n(Cc3ccccc3)c(=O)[nH]c2=O)c(C)n1-c1ccccc1 | – | – | ? | – | –
Cc1ccc(NC(=S)N2CCN(S(C)(=O)=O)CC2)cc1 | – | – | – | – | –
CCn1c(SCC(=O)Nc2cc(C)on2)nnc1-c1ccc(S(=O)(=O)N2CCCC2)cc1 | – | – | 20376 | – | ?
Cc1ccc(CN(C)c2ccc(S(=O)(=O)N3CCCC3)cn2)cc1 | – | – | – | – | –
COc1ccc(S(=O)(=O)NNC(=O)C2COc3ccccc3O2)cc1[N+](=O)[O-] (stereo not given) | – | – | – | – | –
O=C(Nc1ccc(N2CCN(Cc3ccccc3)CC2)cc1)c1ncn[nH]1 | – | – | 23010 | – | –
Cc1nnc(SCC(=O)Nc2nc(C(C)(C)C)cs2)s1 | – | – | 21050 | – | ?
CC1CCN(S(=O)(=O)c2cc3c4c(c2)CCN4C(=O)CC3)CC1 | – | – | ? | – | –
COc1ccc(N2C(=O)CCC2=O)c(OC)c1 | – | – | – | – | –
O=C(NCc1ccc2c(c1)OCO2)c1cc(-n2cnnc2)ccc1Cl | – | – | 19482 | – | –
CCOC(=O)c1ccc(NC(=O)NC(C)C2CCCO2)cc1 (stereo not given) | – | – | 21999 | – | –
COC(=O)c1cccc(NC(=O)CSc2nc(=O)cc(N)n2-c2ccccc2)c1 | – | – | 16937 | – | –
O=C(NCCOCC(F)(F)C(F)F)c1cc(F)c(F)cc1Cl | – | – | 20634 | – | –
COc1ccc2nc(SCC(=O)N(C)C3CCCCC3)[nH]c2c1 | – | – | – | – | –
OCCN(Cc1ccccc1)Cc1ccc(F)c(F)c1 | – | – | 20266 | – | –
CCOc1ccc(N2CC(NC(=O)c3ccc4ccccc4c3)CC2=O)cc1 (stereo not given) | – | – | ? | – | –
Nc1c(C(=O)N2CCOCC2)sc2nc3c(cc12)CCCC3 | – | – | – | – | –
COc1ccccc1C(=O)Nc1ccc(S(=O)(=O)N2CCCC2)cc1 | – | – | 16385 | – | ?
N#CCSc1nc2c(sc(=S)n2Cc2ccco2)c(=O)n1-c1ccc(F)cc1 | – | – | 21835 | – | –
COc1ccccc1-c1cc(C(=O)NCCc2ccccc2)no1 | – | – | – | – | –
COCOCCn1cc(CN2CCS(=O)(=O)N(Cc3ccc(-c4cccc(CO)c4)cc3)C(C(C)C)C2=O)nn1 (stereo not given) | – | – | – | – | –
COc1ccc(-n2c(C)nc3cc(C(=O)NCCN4CCOCC4)ccc32)cc1 | – | – | 23270 | – | ?
O=C(O)CCCNS(=O)(=O)c1ccc(F)cc1 | – | – | 24742 | – | –
SMILES | Anthrax LF inh2 | BoNT F protease | Bead autofluor | MazF activator | BoNT-A LC inh2
Clc1ccc2[nH]c3c(N4CCC5(CC4)OCCO5)ncnc3c2c1 | · | · | · | – | ·
CCN(CC)C(=O)C1CCCN(C/C=C/c2ccccc2[N+](=O)[O-])C1 (stereo not given) | – | – | – | – | –
CCOc1ccc(-n2c(=S)sc3c(=O)[nH]c(SCC(=O)NCc4ccco4)nc32)cc1 | – | – | 20051 | – | ?
Cc1cc(-c2ccccc2)c2c3c(c(-c4ccccc4)n2n1)c(=O)n(C)c(=O)n3C | – | – | – | + | –
COc1ccccc1N1CCN(C(=O)CN2C(=O)c3ccccc3S2(=O)=O)CC1 | – | – | – | – | –
O=C(Nc1ccc2c(c1)OCO2)Nc1ccc2c(c1)OCO2 | – | – | – | – | –
N#CC(C(=O)NCCc1ccccc1)c1nc2ccccc2nc1N1CCOCC1 (stereo not given) | – | – | – | 928 | –
CC(C(=O)NCC1CCCO1)N(C(=O)c1snc(C(N)=O)c1N)c1ccccc1 (stereo not given) | – | – | 23246 | – | –
C=CCn1c(-c2cccn(Cc3ccccc3)c2=O)n[nH]c1=S | – | – | 21465 | – | –
CC(C)(C)c1ccc(S(=O)(=O)N2CCN(c3ccccn3)CC2)cc1 | – | – | – | – | –
